From PubChem
Only some compounds are listed: those with a hit (about 4.1% of all), similar ones and a draw of the others.
hcDAF12 agonist = activators of H. contortus DAF-12 nuclear receptor | activation, % at 6.8 µM | HEK293 hcDAF-12 lit1-tk-luc reporter, luminescence; 0% DMSO, 100% Δ7-dafachronic acid | 1.4% of 370,000 active;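 active = activation above the mean of all tested compounds plus 3 SD, cut at about 5.5% in these data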
DAX1 inh-1 = NR0B1 (DAX1) inhibition | inhibition, % at 6.75 µM | HEK293 Gal4-DAX1 luciferase reporter, luminescence | 0.99% of 340,000 active | AID 504766;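 active = inhibition above the mean over all tested compounds plus 3 SD, cut at about 4.2% in these data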;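 note: inhibition shows as a rise in luminescence from relieved DAX1 repression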
Target sequence (P51843 207-470 limits assumed): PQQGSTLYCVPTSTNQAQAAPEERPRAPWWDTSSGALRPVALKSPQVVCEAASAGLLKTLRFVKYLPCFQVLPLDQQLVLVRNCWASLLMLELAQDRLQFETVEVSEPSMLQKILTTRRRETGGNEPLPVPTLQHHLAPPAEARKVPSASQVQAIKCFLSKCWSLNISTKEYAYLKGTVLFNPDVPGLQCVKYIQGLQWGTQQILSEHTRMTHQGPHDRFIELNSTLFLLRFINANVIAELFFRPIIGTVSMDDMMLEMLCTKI
ssDAF-12 act = activates DAF-12 receptor from parasite S. stercoralis | HEK293 ssDAF-12/GRIP1 lit1-tk-luc reporter, luminescence; % of 3 µM dafachronic acid response | AID 652126 | 1% of 370,000 active | activation, % at 6.8 µM;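 active = activation above the mean over all tested compounds plus 3 SD, cut at about 0.9% in these data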
DAX1 inh-2 = inhibitors of DAX1 repression of SF-1 activated StAR promoter | HEK293T StAR-luciferase reporter, SF-1/DAX-1 repression relief | inhibition, % at 6.8 µM | 1.1% of 370,000 active | AID 652010;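 active = inhibition above the mean over all tested compounds plus 3 SD, cut at about 3.6% in these data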;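 note: higher inhibition means more luminescence from relief of DAX-1 repression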
hgDAF12 agonist = hgDAF-12 agonism, primary luciferase screen | HEK293 GAL4-hgDAF12 UAS-luciferase reporter, agonist luminescence; normalized to butyrate control | activation, % at 6.8 µM | 1.8% of 370,000 active | AID 687014;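 active = activation above a cutoff set at the mean of all screened compounds plus 3 SD, cut at about 10% in these data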
LXRb hcDAF ctr = LXR-beta agonism as hcDAF-12 counter-screen. shares compounds with hcDAF12 agonist. HEK293 Gal4-LXR tk-luc reporter, luminescence, 24 h; normalized: DMSO 0%, positive control 100%. activation, % at 6.8 µM. 3,400 tested, under 10 active. AID 743027;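 active = mean percent activation of the reporter above a cutoff set as the average over tested compounds plus their standard deviation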
Target sequence (P55055 whole entry, looked up, the tested form may be a part): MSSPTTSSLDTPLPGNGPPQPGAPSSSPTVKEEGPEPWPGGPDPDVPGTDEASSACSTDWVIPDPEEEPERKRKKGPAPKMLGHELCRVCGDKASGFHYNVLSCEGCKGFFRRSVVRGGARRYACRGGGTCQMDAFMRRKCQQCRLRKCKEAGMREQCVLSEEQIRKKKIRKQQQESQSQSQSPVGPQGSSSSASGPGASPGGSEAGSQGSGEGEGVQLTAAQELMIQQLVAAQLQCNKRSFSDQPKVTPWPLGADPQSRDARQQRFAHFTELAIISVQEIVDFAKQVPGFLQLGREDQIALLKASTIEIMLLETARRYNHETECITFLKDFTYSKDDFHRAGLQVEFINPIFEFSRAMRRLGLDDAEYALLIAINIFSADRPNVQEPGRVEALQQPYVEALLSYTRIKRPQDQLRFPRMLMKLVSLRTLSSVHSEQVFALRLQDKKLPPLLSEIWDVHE
hcDAF12 ag = hcDAF-12 agonism, confirmation assay; shares compounds with hcDAF12 agonist; HEK293 hcDAF-12 lit1-tk-luc reporter, luminescence; % of Δ7-dafachronic acid response; activation, % at 6.8 µM; 61% of 3,400 active; AID 743032;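 active = mean activation across triplicate tests above the threshold derived from the earlier primary screen, cut at about 5.5% in these data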
hgDAF12 conf = hgDAF-12 agonism, confirmation assay | HEK293 GAL4-hgDAF12 luciferase reporter, agonist mode; percent of butyrate response | shares compounds with hgDAF12 agonist | activation, % at 6.8 µM | 80% of 3,300 active | AID 743050;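 active = mean activation over triplicate wells above the hit cutoff derived from the earlier primary screen, cut at about 11% in these data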
LXR ag 2 = counter-screen for DAF-12 agonists: agonists of human LXR-beta | shares compounds with hgDAF12 agonist | activation, % at 6.8 µM | 3,300 tested, under 10 active | HEK293 Gal4-LXR luciferase reporter, 24 h;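 active = mean activation of the triplicate above a set limit carried over from the primary screen, none filed active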
Of the large screens only hits and unclear results are named; the others gave an inactive call (follow-up assays come after a bar, where shown).

COCCN(Cc1nc(-c2ccc(-c3ccccc3)cc2)oc1C)C(C)C	hcDAF12 agonist 10.4, ssDAF-12 act 1.1, hgDAF12 agonist 15.0 | LXRb hcDAF ctr inactive | hcDAF12 ag 7.5 | hgDAF12 conf 17.9 | LXR ag 2 inactive
COCC1CCCCN1C(=O)c1ccc(OC2CCN(Cc3ccccn3)CC2)cc1 (stereo not drawn)	none
COC(=O)[C@@]12C[C@@H](CC(=O)NCCc3ccccc3OC)C(=O)N(Cc3ccco3)C1=CCC(C)(C)C2	none (no result: DAX1 inh-1)
CC(C)COC(=O)N1CCCCC1c1cc(C(=O)Nc2ccc3c(c2)OCO3)no1 (stereo not drawn)	none (no result: DAX1 inh-1)
NC(=S)NN=Cc1cc(-c2cccc(N)c2)ccn1	none
CN(CCOC(=O)c1occ2ccccc12)C1CN(Cc2cn(Cc3ccccc3Cl)nn2)S(=O)(=O)C1 (stereo not drawn)	none (no result: DAX1 inh-1)
COC(=O)[C@]12C[C@H](CC(=O)NCC3CCCCC3)C(=O)N(Cc3ccco3)C1=C[C@H](COCc1ccccc1)O[C@@H]2C	none (no result: DAX1 inh-1)
Cc1ccc(Nc2nc(-c3cccs3)cs2)nc1	hcDAF12 agonist 13.2, DAX1 inh-2 4.0, hgDAF12 agonist 14.7 | LXRb hcDAF ctr inactive | hcDAF12 ag 13.8 | hgDAF12 conf inactive | LXR ag 2 inactive
COC(=O)CSc1nnc(-c2cc(-c3ccccc3)n[nH]2)n1N	none (no result: DAX1 inh-1)
O=[N+]([O-])c1ccccc1/C=C/c1ccc2ccccc2n1	hcDAF12 agonist 18.4, DAX1 inh-1 7.1, ssDAF-12 act 2.1, hgDAF12 agonist 16.4 | LXRb hcDAF ctr inactive | hcDAF12 ag 12.2 | hgDAF12 conf 20.0 | LXR ag 2 inactive
Cc1ccccc1-c1noc(-c2ccc(O)cc2)n1	hcDAF12 agonist 6.9, hgDAF12 agonist 18.1 | LXRb hcDAF ctr inactive | hcDAF12 ag inactive | hgDAF12 conf 16.0 | LXR ag 2 inactive
CC#CC(=O)N[C@H]1CC[C@@]23CCCN2C(=O)CCC[C@H]3[C@H]1C	none (no result: DAX1 inh-1, DAX1 inh-2)
Cn1c(=O)c(C(=O)NNC(=O)c2ccccc2F)c(O)c2ccccc21	none
Nc1c(C(=O)NCC(O)c2ccccc2)cnn1-c1ccccc1 (stereo not drawn)	hcDAF12 agonist 6.6, hgDAF12 agonist 18.1 (no result: DAX1 inh-1) | LXRb hcDAF ctr inactive | hcDAF12 ag 6.2 | hgDAF12 conf 14.3 | LXR ag 2 inactive
Cc1ccccc1NS(=O)(=O)c1ccc(C2CNC(=O)C2)cc1 (stereo not drawn)	none
Cn1c(=O)cc(OCCCC(=O)NCc2ccco2)c2ccccc21	none
CC(=O)c1ccc(NCC2COc3ccccc3O2)c([N+](=O)[O-])c1 (stereo not drawn)	hcDAF12 agonist 11.1, ssDAF-12 act 1.4, hgDAF12 agonist 22.9 | LXRb hcDAF ctr inactive | hcDAF12 ag 9.0 | hgDAF12 conf 15.1 | LXR ag 2 inactive
COc1ccc(-c2nc3c(C)cc(Br)cn3c2Cc2ccsc2)cc1OC	none (no result: DAX1 inh-1)
Nc1cc2[nH]c(=O)c3ccccc3c2cc1Br	hcDAF12 agonist 9.7, ssDAF-12 act 1.1, DAX1 inh-2 3.7 | LXRb hcDAF ctr inactive | hcDAF12 ag 9.3
COc1ccccc1C(=O)N/N=C(\C)CC(=O)Nc1ccc(Cl)cn1	hcDAF12 agonist 6.6 | LXRb hcDAF ctr inactive | hcDAF12 ag inactive
O=C(Nc1ccc(Br)cc1)c1cc2ccccn2n1	hcDAF12 agonist 6.9, hgDAF12 agonist 13 | LXRb hcDAF ctr inactive | hcDAF12 ag inactive
N=c1n(N)c2ccccc2n1CC(=O)c1ccc(Br)cc1	hcDAF12 agonist 8.1, hgDAF12 agonist 15 | LXRb hcDAF ctr inactive | hcDAF12 ag inactive | hgDAF12 conf 14 | LXR ag 2 inactive
Cc1cc2ncc(-c3ccccc3)nc2cc1C	hcDAF12 agonist 14.0, DAX1 inh-1 5.0, ssDAF-12 act 1.7, hgDAF12 agonist 18.5 | LXRb hcDAF ctr inactive | hcDAF12 ag 11.4 | hgDAF12 conf 23.0 | LXR ag 2 inactive
COc1cccc(S(=O)(=O)Nc2ccc3c(c2)C(=O)N(C)C[C@H](OC)[C@H](C)CN(Cc2ccccc2F)[C@@H](C)CO3)c1	none (no result: DAX1 inh-1)
CCN(CCO)C(=O)CC1C(=O)NCCN1Cc1c(F)cccc1Cl (stereo not drawn)	hcDAF12 agonist 11 | LXRb hcDAF ctr inactive | hcDAF12 ag inactive
CCc1nc2ccc(C(=O)N(C)CCN(C)C)cn2c1N(C)Cc1cc2ccccc2s1	none (no result: DAX1 inh-1)
Cc1c(C(=O)O/N=C(\N)c2ccccn2)cccc1[N+](=O)[O-]	hcDAF12 agonist 15.8, ssDAF-12 act 3.0, hgDAF12 agonist 17.2 | LXRb hcDAF ctr inactive | hcDAF12 ag 10.4 | hgDAF12 conf 19.9 | LXR ag 2 inactive
CC(=Nc1cccc(C)c1)c1sc2ccccc2c1O	hcDAF12 agonist 15.5, ssDAF-12 act 4.0, hgDAF12 agonist 14.3 | LXRb hcDAF ctr inactive | hcDAF12 ag 13.0 | hgDAF12 conf 25.1 | LXR ag 2 inactive
N/C(=N\OC(=O)c1cccc2ccccc12)c1ccccn1	hcDAF12 agonist 15.2, ssDAF-12 act 3.5, hgDAF12 agonist 14.4 | LXRb hcDAF ctr inactive | hcDAF12 ag 13.8 | hgDAF12 conf 10.6 | LXR ag 2 inactive
Clc1cccc(/C=N/Nc2ncnc3ccccc23)c1	hcDAF12 agonist 11, ssDAF-12 act 1.8, hgDAF12 agonist 13 | LXRb hcDAF ctr inactive | hcDAF12 ag 7.1 | hgDAF12 conf 18 | LXR ag 2 inactive
COC(=O)C1=C(C(=O)OC)[C@@]2([C@@H](Cc3ccc(C)cc3)Nc3ccccc3)C=C[C@@H]1O2	none (no result: DAX1 inh-1, DAX1 inh-2)
Cc1cccc(NC(=O)Cn2nnc(-c3ccccc3F)n2)c1C	none (no result: DAX1 inh-1)
C[n+]1c(/C=C/c2ccc(O)cc2)ccc2ccccc21	none
Cc1csc(=O)n1CC(=O)OCC(=O)Nc1cc(Cl)ccc1[N+](=O)[O-]	hcDAF12 agonist 7.3 | LXRb hcDAF ctr inactive | hcDAF12 ag inactive
Cc1ccc(-c2cnc3ccccc3n2)cc1C	hcDAF12 agonist 14.3, ssDAF-12 act 1.5, hgDAF12 agonist 14.4 | LXRb hcDAF ctr inactive | hcDAF12 ag 15.7 | hgDAF12 conf 19.8 | LXR ag 2 inactive
COC(=O)[C@H]1C[C@@]2(c3ccccc3)c3ccccc3N(S(=O)(=O)c3ccccc3)[C@H]2N1	none (no result: DAX1 inh-1)
